Screening data: PubChem BioAssay, The Scripps Research Institute Molecular Screening Center
Only a selection was taken, and hits are over-represented in it overall.
TTR transcr act: TTR transcription activators in neuroblastoma reporter cells, primary screen, cell-based, luminescence, SH-SY5Y, TTR promoter Gaussia luciferase; activation, % at 16.7 µM; actives 1.3% (n = 92,000); 100% = recombinant luciferase protein wells;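 active = activation above the mean of all tested compounds plus 3 SD, cut at about 9.5% in these data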;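 also: cells exposed to compounds for one day before reading; 0% = median of all test compound wells on the plate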
TTR inh HuH7: TTR promoter reporter inhibitors in hepatoma cells, counter-screen for TTR transcription activator project, cell-based, luminescence, HuH7 hepatoma; inhibition, % at 16.7 µM; actives 4% (n = 1,100); shares compounds with TTR transcr act; HuH7 TTR promoter-Gaussia luciferase reporter; AID 1117279, 2014;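 active = average inhibition above the solvent-only control wells' mean plus 3 SD, cut at about 15% in these data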;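 also: 0% = cells with DMSO only and 100% = cells with inhibitor control FD; inhibitors lower well luminescence so higher value means more inhibition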
TTR up confirm: TTR transcription activators, retest, confirmation, cell-based, luminescence, SH-SY5Y, triplicate. 1,100 tested, under 10 active. AID 1117280, 2014. activation, % at 16.7 µM. shares compounds with TTR transcr act. SHSY5Y TTR promoter Gaussia luciferase; 100% = purified Lucia enzyme wells, no cells;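 active = mean activation above a set limit taken from the earlier primary screen, cut at about 11% in these data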;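 also: 0% = DMSO-treated cells and 100% = recombinant Lucia luciferase without cells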
Active calls of the source: *.

SMILES	TTR transcr act	others
Cc1ccc(-c2n[nH]c(=S)n2/N=C/c2cccs2)cc1	14*	TTR inh HuH7=-16;TTR up confirm=0
COC(=O)[C@]12C[C@H](CC(=O)N3CCN(C(=O)C4CC4)CC3)C(=O)N(Cc3cccc4ccccc34)C1=C[C@H](C1CCCC1)O[C@@H]2C	-2
CCCOc1ccc(C(C)=O)cc1Cc1c(O)nc(SC)[nH]c1=O	-2
Cc1ccc(C(=O)CCC(=O)NN2C(=O)NC3(CCCCC3)C2=O)cc1	-2
COc1ccc(CCNc2c3ccccc3nc3ccccc23)cc1OC	11*	TTR inh HuH7=-17;TTR up confirm=14*
O=[N+]([O-])c1ccccc1C=NN1CCCCCC1	-1
COc1ccc(-c2nc3cc(C)c(Br)c(C)n3c2CC2CCCCC2)cc1OC	2
COc1ccc(NC(=O)CCNC(=O)c2ccccc2)cc1S(N)(=O)=O	31*	TTR inh HuH7=-12;TTR up confirm=0
O=C(NCc1ccc(Cl)cc1)C1CCC(=O)N(C2CCCCCC2)C1 (centres undefined)	2
CCC(CC)C(=O)Nc1cc(=O)n(C)c(=O)n1C	-1
CC[C@H](C)[C@@H](C(=O)NCCCCCCCCCCC(=O)N1CCNCC1)n1cc(CCCCN=C(N)N)nn1	-1
CCOC(=O)N1CCN(C(=O)C[C@@H]2C[C@]3(C(=O)OCC)CCC4=C3N(CCC4)C2=O)CC1	1
Cc1cc(C)nc(NC(=S)N2CCN(c3ccc(Cl)c(Cl)c3)CC2)c1	-2
CCCc1nc(N)c(C#N)c(-c2cccnc2)c1CC	2
O=C(NC1CCCCC1)C(C1CC1)n1c(=O)c(-c2ccccc2)nc2ccccc21 (centres undefined)	-1
COCCCNC(=S)NNC(=O)c1ccc(S(=O)(=O)N2CCC(C)CC2)cc1	4
COC(=O)Cn1cnc2ccccc2c1=O	1
COc1cccc(-c2cc3nc(-c4ccco4)cc(N4CCN(C(C)=O)CC4)n3n2)c1	-2
O=c1[nH]n(CCO)c(=O)c2cccnc12	1
O=C(Nc1ccc(F)cc1)N1CCN(C(=O)C2CCCO2)CC1 (centres undefined)	1
Cn1cccc1CC(=O)N/N=C/C=C/c1ccccc1	4
O=C1C(Cl)=C(NCCCN2CCOCC2)C(=O)N1CCc1ccccc1	69*	TTR inh HuH7=-3;TTR up confirm=-1
O=C(COC(=O)CNC(=O)C1CCCCC1)Nc1ccccc1OC(F)F	0
O=C(Nc1ccc(C(O)(C(F)(F)F)C(F)(F)F)cc1)c1ccc(Cl)cc1	-2
COc1ccc(/C=N/N2CCN(C)CC2)c(OC)c1OC	4
SMILES	TTR transcr act	others
N#CC1CCN(c2ncccc2[N+](=O)[O-])CC1	1
COc1ccccc1CNC(=O)N1CCN(S(=O)(=O)c2ccccc2)CC1	-1
COC(=O)[C@]12C[C@H](CC(=O)N3CCN(C(=O)C4CC4)CC3)C(=O)N(Cc3ccc(Cl)cc3Cl)C1=C[C@H](C(C)C)O[C@@H]2C1CC1	-2
C=CC(=O)NC1CCCCN(C(C)C)C1=O (centres undefined)	12*	TTR inh HuH7=-11;TTR up confirm=-1
Cc1ccc([C@H]2C[C@@H](O)[C@H](n3cc(-c4ccc(F)cc4)nn3)CN2C(=O)c2cccs2)cc1	11*	TTR inh HuH7=15*;TTR up confirm=0
O=C(C[C@H]1C=C[C@@H](NC(=O)c2ccncc2)[C@@H](CO)O1)NCC1CC1	3
COc1ccc(/C=C/c2nnc(NC(=O)COc3cccc(C)c3)s2)cc1	1
COc1cc(NC(=O)c2cc(C)on2)cc(C(=O)Nc2cccc(C(F)(F)F)c2)c1	-1
CCOC(=O)Nc1nc(-c2ccccc2)c(C(=O)c2ccc(Cl)cc2)s1	11*	TTR inh HuH7=23*;TTR up confirm=0
CCOc1ccc(S(=O)(=O)N2CCN(C(=O)c3ccc(Cl)c(S(=O)(=O)N4CCOCC4)c3)CC2)cc1	2
C#CCNC(=O)C[C@@H]1C(=O)N2CCCC3=C2[C@@]1(C(=O)OC)CCCC3	0
N#CC1(NC(=O)CSc2nnc(C3CC3)n2N)CCCCC1	0
O=C(OCc1cn(Cc2ccc(F)cc2F)nn1)N1CCCC1	1
C=C(C)[C@@H](O)COc1c2ccoc2cc2oc(=O)ccc12	10*	TTR inh HuH7=-6;TTR up confirm=0
CCOC(=O)N1CCC(N(CCN(C)C)C(=S)Nc2ccc(OCC)cc2)CC1	1
NC(=O)CC(NC(=O)Cc1ccc(Br)cc1)c1ccc(NC2CCCCCC2)c([N+](=O)[O-])c1 (centres undefined)	10*	TTR inh HuH7=-8;TTR up confirm=0
CC(C)C(NC(=O)[C@H](Cc1ccccc1)NC(=O)OCc1ccccc1)P(=O)(O)OC(Cc1ccccc1)C(=O)O (some centres undefined)	1
C[C@H]1CCC/C=C/C(=O)c2c(cc(O)c(Cl)c2O)CC(=O)O1	1
CCc1cc(=O)oc2c(C)c(OCC(=O)NCCCN3CCOCC3)ccc12	6
CCc1ccc(NS(=O)(=O)c2ccc3oc(=O)ccc3c2)cc1	-2
O=C(/C=C/C(=O)NCc1cccs1)NCc1cccs1	-1
Cc1cccc(N2O[C@H]3C=C[C@@H]2C3)n1	-1
Cc1cc(C)nc(SCC(=O)N/N=C/C=C/c2ccccc2)n1	14*	TTR inh HuH7=-12;TTR up confirm=0
COC(=O)CSc1ccc(C#N)c(SCC(=O)OC)c1	1
O=C(CN1C(=O)NC2(CCOc3ccccc32)C1=O)NCCc1ccccc1 (centres undefined)	-1
SMILES	TTR transcr act	others
N#Cc1ccc(NC(=O)NN2CCCCCC2)cc1	5
Cc1ccc(C(C)NC(=O)C2CCCC2)cc1C (centres undefined)	-1
CN=C1S/C(=C/c2cc(C)n(Cc3ccccc3)c2C)C(=O)N1C	-2
COCCCNC(=O)C[C@H]1C[C@@]2(C(=O)OC)C(=C[C@H](C3CCCC3)O[C@@H]2C)N(Cc2ccco2)C1=O	0
CC(C)C(C)(C#N)NC(=O)CSc1ncnc2sc(-c3ccccc3)cc12 (centres undefined)	-1
COC(=O)C1CN(Cc2ccccc2)CCS(=O)(=O)N1Cc1cccc(Cl)c1 (centres undefined)	2
CSc1nc(N)nc(C2CC2)n1	2
CCOc1ccc(NC(=O)CN(C)C(=O)C2CC(=O)N(CCc3ccccc3)C2)cc1OCC (centres undefined)	25*	TTR inh HuH7=-15;TTR up confirm=1
O=C(CCC(=O)c1cccs1)NNC(=O)c1cc(Cl)ccc1Cl	0
Cc1csc(C(=O)NCC(=O)NNC(=O)c2cccc(Cl)c2)c1	0
N#Cc1cccc(Cn2ccc3ccc(-c4ccc5ccn(Cc6cccc(C#N)c6)c5c4)cc32)c1	2
O=C(Oc1ccc([N+](=O)[O-])cc1)O[C@H]1CC[C@@]23CCCN2C(=O)CCC[C@H]3C1	-1
CC(C)(C)c1ccccc1NC(=O)N1CCNC(=O)C1CC(=O)Nc1ccc(F)cc1 (centres undefined)	-1
